Measured values taken from PubChem BioAssay.
Activity calls are given as the source filed them. Unless noted, how the calls were made is not given here.

Molecular target: Dihydroorotate dehydrogenase (quinone), mitochondrial (Plasmodium falciparum (isolate 3D7)) (UniProt Q08210)
Test: inhibition of P. falciparum DHODH – biochemical, C-terminal His tag, absorbance 600 nm, primary screen (AID 1175);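 further: recombinant parasite enzyme with a five histidine tag at its C terminus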
Settings: PfDHODH enzyme, DCIP absorbance 600 nm; higher = more signal, called active from +8 up or from −8 down
Further: test concentration not given here.

Chain of Dihydroorotate dehydrogenase (quinone), mitochondrial (Plasmodium falciparum (isolate 3D7)) (Q08210 whole entry, looked up): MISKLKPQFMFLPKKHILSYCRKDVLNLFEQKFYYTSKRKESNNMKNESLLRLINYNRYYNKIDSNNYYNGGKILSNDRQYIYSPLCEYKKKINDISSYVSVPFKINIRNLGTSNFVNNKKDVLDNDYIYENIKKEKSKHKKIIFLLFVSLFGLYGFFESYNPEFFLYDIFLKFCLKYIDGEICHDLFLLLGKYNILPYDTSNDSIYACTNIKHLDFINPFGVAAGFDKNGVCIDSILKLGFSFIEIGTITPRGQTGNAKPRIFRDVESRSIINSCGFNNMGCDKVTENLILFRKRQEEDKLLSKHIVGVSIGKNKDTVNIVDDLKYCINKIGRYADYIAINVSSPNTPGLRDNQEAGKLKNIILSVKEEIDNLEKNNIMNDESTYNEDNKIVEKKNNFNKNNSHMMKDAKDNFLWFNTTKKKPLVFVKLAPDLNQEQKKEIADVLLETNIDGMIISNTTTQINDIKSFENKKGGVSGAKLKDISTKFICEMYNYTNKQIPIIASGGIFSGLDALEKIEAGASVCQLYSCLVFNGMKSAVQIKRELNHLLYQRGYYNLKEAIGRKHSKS

Composite z-score, inactive:
CCCC[C@@H]1C[C@H]1[C@@H](NC(=O)c1cccs1)c1ccc(C(F)(F)F)cc1 0.322
COC(=O)c1ccc([C@H](NC(=O)c2ccco2)[C@]2(C)C[C@H]2C2CCCCC2)cc1 -0.751
O[C@@H](Cc1ccccc1)[C@@H](/C=C/C1CC1)N(CC#Cc1ccccc1)Cc1cccc(Cl)c1 -0.312
N#Cc1ccc(C(O)C2C=CC3C(=O)N(c4ccccc4)C(=O)C3N2Nc2ccccc2)cc1 (stereo unspecified) -0.561
CC(C)N1C(=O)c2ccccc2[C@@H](C(=O)NC2CC2)[C@@H]1c1ccc(CO)cc1 -0.54
COC(=O)c1nc2oc1CC[C@@H](CO)NC(=O)N(C)Cc1cnnn1C[C@H](Cc1ccccc1)NC2=O -0.288
C=CCNC(=O)[C@@H]1[C@H]2C(=O)O[C@H](c3ccccc3)[C@H](c3ccccc3)N2[C@H](c2ccc(O)cc2)[C@@]12C(=O)N(C(=O)OCCOC)c1ccc(C#CC3(O)CCCCCC3)cc12 0.263
O=C1C=C(c2ccccc2)C(=O)c2ccc([C@H]3Oc4ccccc4S(=O)(=O)N4CCC[C@@H]34)cc21 -5.82
C=C(COC)/C(=C/C[C@H](OC(C)=O)c1ccc(OCCO)cc1)c1cc(C(=O)OC)ccc1OC -2.16
CC(C)[Si](C#C[Si](C(C)C)(C(C)C)C(C)C)(O[C@H](C)c1cn([C@H](CO)Cc2ccccc2)nn1)C(C)C -0.487
CC1CC/C=C\[C@H]2OC34C=CCN(C(C)C)C(=O)[C@H]3N(CCCCCCO)C(=O)[C@@H]4C2C(=O)O1 (stereo partly specified) -0.36
CC1CC/C=C\[C@H]2OC34C=CCN(c5ccc(Cl)cc5)C(=O)[C@H]3N(CCCCCO)C(=O)[C@]4(C)C2C(=O)O1 (stereo partly specified) 1.22
COCCCNC(=O)[C@@]1(Sc2ccc(C)cc2)CC(=O)N(C2CCCCC2)[C@@H]1c1ccc(CO)cc1 -0.0365
[N-]=[N+]=Nc1ccccc1[C@H]1OC(c2ccc(OCCCO)cc2)=N[C@@]1(Cc1ccccc1)C(=O)N1CCCCC1 -0.827
CC(C)OC(=O)C=C1C[C@@H](c2ccc(C(F)(F)F)cc2)O[C@@H](c2ccc(C(F)(F)F)cc2)O1 -1.4
[N-]=[N+]=Nc1ccccc1[C@@H]1OC(c2ccc(OCCCO)cc2)=N[C@]1(Cc1ccccc1)C(=O)NCC(O)CO (stereo partly specified) 0.255
[N-]=[N+]=Nc1ccccc1C[C@]1(C(N)=O)N=C(c2ccc(OCCCO)cc2)O[C@H]1c1ccccc1N=[N+]=[N-] -0.398
C[C@@H]1NC(=O)[C@@]23C(=O)N[C@@H](Cc4ccccc4)C2[C@H](C)[C@@]2(C)O[C@H]2C3/C=C/C/C=C\CNC(=O)[C@@H]2CCCN2C1=O (stereo partly specified) -0.972
COCCCNC(=O)[C@]1(CCS(=O)(=O)c2ccccc2)N=C(c2ccc(OCCCO)cc2)O[C@@H]1c1ccccc1N=[N+]=[N-] 0.887
O=C1OCCC/C=C\[C@H]2OC34C=CCN(CCN5CCOCC5)C(=O)[C@H]3N(CCCCCCO)C(=O)[C@@H]4C12 (stereo partly specified) -1.38

Tested on: not listed separately
Test: inhibition of PAO1 biofilm formation – strain PAO1, LB-PBS medium, absorbance 600 nm, primary screen (AID 1176)
Settings: P. aeruginosa PAO1 growth/biofilm, A600, 12 h; higher = more signal

z-score, inactive:
[N-]=[N+]=NCc1ccccc1C[C@@]1(C(=O)N2CCCCC2)N=C(c2ccc(OCCCO)cc2)O[C@@H]1c1ccccc1 0.137
O=C1O[C@@H](c2ccccc2)[C@@H](c2ccccc2)N2[C@@H](c3ccc(OCCO)cc3)[C@]3(C(=O)Nc4ccccc43)[C@@H](C(=O)O)[C@H]12 0.449
CC(CO)N1C(=O)[C@@H]2[C@H]3C(=O)OCC=C[C@H]3OC23C=CCN(C(C)(C)C)C(=O)[C@@H]13 (stereo partly specified) -0.401
CN1C(=O)C2C=CC(C(O)c3cccc4ccccc34)N(N3CCCCC3)C2C1=O (stereo unspecified) -0.0625
CN(C)C(=O)[C@]1(CCS(=O)(=O)c2ccccc2)N=C(c2ccc(OCCCO)cc2)O[C@@H]1c1ccccc1N=[N+]=[N-] 0.218
COC(=O)[C@@]1(Cc2ccc(F)cc2)[C@H]2c3cc(C(=O)N4CCCC4)n(CCc4ccc(O)c(O)c4)c3C[C@H]2CN1C(=O)c1ccccc1 1.78
CN(C)CCCNC(=O)[C@@]1(c2ccc([N+](=O)[O-])cc2)CC(=O)N(CC23CC4CC(CC(C4)C2)C3)[C@@H]1c1ccc(CO)cc1I 0.277
Cc1cc(C)c(C(O)C2C=CC3C(=O)NC(=O)C3N2Nc2ccc(Cl)cc2Cl)c(C)c1 (stereo unspecified) 1.62
COCCOC(=O)N1C(=O)[C@@]2(c3cc(C#CC4=CCCCC4)ccc31)[C@H](c1ccc(OCCO)cc1)N1[C@H](c3ccccc3)[C@H](c3ccccc3)OC(=O)[C@H]1[C@@H]2C(=O)N1CCN(c2ncccn2)CC1 2.28
C=CCC(OC(C)=O)[C@@H]1[C@@H](N(Cc2ccc(-c3ccccc3)cc2)C(=O)Cc2ccc(F)cc2)c2cc(OCCCO)ccc2N1C(=O)Cc1ccc(OC)cc1 (stereo partly specified) -0.431
COC(=O)[C@@]1(Cc2ccc(OC)cc2)[C@H]2c3cc(C(=O)N(C)C)n(C[C@H](O)CO)c3C[C@H]2CN1C(=O)c1ccccc1 2.01
Cn1cccc1C(O)C1C=CC2C(=O)NC(=O)C2N1Nc1ccc(Cl)cc1Cl (stereo unspecified) 1.69
COc1ccc([Si](C)(C)[C@@H]2[C@@H](CC(=O)N(CCO)Cc3ccccc3)O[C@]3(C(=O)N(Cc4cccc(N5C(=O)c6cccc7cccc5c67)c4)c4ccccc43)[C@H]2C)cc1 1.25
Cc1ccc(S[C@]2(C(=O)NCC(F)(F)F)CC(=O)N(Cc3ccccc3C(F)(F)F)[C@@H]2c2ccc(CO)cc2I)cc1 -0.0623
CCOc1cc(C(O)C2C=CC3C(=O)N(c4ccccc4)C(=O)C3N2Nc2ccc(C#N)cc2)ccc1O (stereo unspecified) 0.888
COCCOC(=O)N1C(=O)[C@@]2(c3ccccc31)[C@H](C(=O)N1CCN(c3ncccn3)CC1)[C@H]1C(=O)O[C@H](c3ccccc3)[C@H](c3ccccc3)N1[C@@H]2c1ccc(O)cc1 1.81
CCCC[C@@H]1C[C@H]1[C@@H](NC(=O)c1cccs1)c1ccc(C(F)(F)F)cc1 0.771
COC(=O)c1ccc([C@H](NC(=O)c2ccco2)[C@]2(C)C[C@H]2C2CCCCC2)cc1 0.619
O[C@@H](Cc1ccccc1)[C@@H](/C=C/C1CC1)N(CC#Cc1ccccc1)Cc1cccc(Cl)c1 -0.131
N#Cc1ccc(C(O)C2C=CC3C(=O)N(c4ccccc4)C(=O)C3N2Nc2ccccc2)cc1 (stereo unspecified) 1.06
CC(C)N1C(=O)c2ccccc2[C@@H](C(=O)NC2CC2)[C@@H]1c1ccc(CO)cc1 0.277
COC(=O)c1nc2oc1CC[C@@H](CO)NC(=O)N(C)Cc1cnnn1C[C@H](Cc1ccccc1)NC2=O 0.383
C=CCNC(=O)[C@@H]1[C@H]2C(=O)O[C@H](c3ccccc3)[C@H](c3ccccc3)N2[C@H](c2ccc(O)cc2)[C@@]12C(=O)N(C(=O)OCCOC)c1ccc(C#CC3(O)CCCCCC3)cc12 -0.123
O=C1C=C(c2ccccc2)C(=O)c2ccc([C@H]3Oc4ccccc4S(=O)(=O)N4CCC[C@@H]34)cc21 0.649
C=C(COC)/C(=C/C[C@H](OC(C)=O)c1ccc(OCCO)cc1)c1cc(C(=O)OC)ccc1OC 0.838
CC(C)[Si](C#C[Si](C(C)C)(C(C)C)C(C)C)(O[C@H](C)c1cn([C@H](CO)Cc2ccccc2)nn1)C(C)C 1.01
CC1CC/C=C\[C@H]2OC34C=CCN(C(C)C)C(=O)[C@H]3N(CCCCCCO)C(=O)[C@@H]4C2C(=O)O1 (stereo partly specified) 0.345
CC1CC/C=C\[C@H]2OC34C=CCN(c5ccc(Cl)cc5)C(=O)[C@H]3N(CCCCCO)C(=O)[C@]4(C)C2C(=O)O1 (stereo partly specified) -0.801
COCCCNC(=O)[C@@]1(Sc2ccc(C)cc2)CC(=O)N(C2CCCCC2)[C@@H]1c1ccc(CO)cc1 -0.438
[N-]=[N+]=Nc1ccccc1[C@H]1OC(c2ccc(OCCCO)cc2)=N[C@@]1(Cc1ccccc1)C(=O)N1CCCCC1 0.603
CC(C)OC(=O)C=C1C[C@@H](c2ccc(C(F)(F)F)cc2)O[C@@H](c2ccc(C(F)(F)F)cc2)O1 0.257
[N-]=[N+]=Nc1ccccc1[C@@H]1OC(c2ccc(OCCCO)cc2)=N[C@]1(Cc1ccccc1)C(=O)NCC(O)CO (stereo partly specified) -0.291
[N-]=[N+]=Nc1ccccc1C[C@]1(C(N)=O)N=C(c2ccc(OCCCO)cc2)O[C@H]1c1ccccc1N=[N+]=[N-] -0.193
C[C@@H]1NC(=O)[C@@]23C(=O)N[C@@H](Cc4ccccc4)C2[C@H](C)[C@@]2(C)O[C@H]2C3/C=C/C/C=C\CNC(=O)[C@@H]2CCCN2C1=O (stereo partly specified) 1.28
COCCCNC(=O)[C@]1(CCS(=O)(=O)c2ccccc2)N=C(c2ccc(OCCCO)cc2)O[C@@H]1c1ccccc1N=[N+]=[N-] 0.413
O=C1OCCC/C=C\[C@H]2OC34C=CCN(CCN5CCOCC5)C(=O)[C@H]3N(CCCCCCO)C(=O)[C@@H]4C12 (stereo partly specified) 0.0251
